Experiment in all cases: NCI-60 one-dose screen, 48 h (100 = growth as untreated, 0 = no growth, -100 = all killed)
Experiment [1] deals with NCI-H23 lung. The settings on record: 10 µM unless noted.
Experiment [2] relates to NCI-H226 lung. The following applies: 10 µM unless noted.
The test system of experiment [3] is NCI-H322M lung. The following applies: 10 µM unless noted.
Experiment [4] relates to NCI-H460 lung. The settings on record: 10 µM unless noted.
In experiment [5] the test system is HOP-92 NSCLC. The settings on record: 10 µM.
Experiment [6] relates to NCI-H522 lung. The settings on record: 10 µM.
Experiment [7] concerns A549/ATCC NSCLC. The following applies: 10 µM unless noted.
In experiment [8] the test system is 786-0 renal. The following applies: 10 µM unless noted.
Experiment [9] deals with COLO 205 colon. The following applies: 10 µM unless noted.

Structures are written as SMILES. Compounds without any hit were thinned out: in the full panel of roughly 83,000, 20% have a hit.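 Results are percent growth after 48 hours of single-concentration exposure. 100 means growth as in untreated cells, lower positive values show inhibition; negative values down to -100 show cell death.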 Unmarked numbers belong to inactive results. Activity calls are given as the source filed them. Rule for the calls: active = growth percent below 10; inactive = the rest.

As to `COC(=O)c1ccc2[nH]c(O)c(C(=Nc3ccc(N(C)C(=O)CN4CCN(C)CC4)cc3)c3ccc4c(c3)OCO4)c2c1`, the growth was 5.66% (active) in experiment [1]; 23.3% in experiment [2]; 21% in [3]; 8.35% (active) in experiment [4]; 36.9% in experiment [5]; 2.17% (active) in [6]. In addition, the growth is 5.98% (active) in [7] and 14.4% in experiment [8].

In the case of `Nc1nc2c(c3cnccc13)C(c1cccc(Cl)c1)Cc1cnccc1-2` (stereo not drawn), the growth in experiment [1] was 0.544% (active); in [2], 17.2%; in [3], 40.1%; in experiment [4], 2.15% (active); in [5], 33.1%; in experiment [6] it was 7.88% (active). For the same compound, the growth in [7] is 13.6%; in experiment [8], 19.6%.

On to `CCOc1ccc(/C=N/NC(=O)c2cccc3ccccc23)cc1OCC`, for which the growth is 92.3% in experiment [1]; 96.7% in [2]; 119% in experiment [3]; 101% in experiment [4]; 68.5% in experiment [5]; 87.4% in [6]. Further, the growth in experiment [7] was 96.6%; in experiment [8], 102%; in experiment [9], 110%.

`COc1ccc(CN2C(=O)/C(=C\C(=O)c3ccc(OCCN4CCCC4)cc3)c3ccccc32)cc1`: the growth in experiment [1] is 83.8%; in experiment [2], 87.8%; in experiment [3] it was 97.6%; in experiment [4], 94.4%; in [5], 54.4%; in [6] it was 31.9%. Moreover, the growth in experiment [7] is 97.2%; in experiment [8], 85.7%; in experiment [9] it was 83.9%.

In the case of `CCCCCCCCCCCCCCCCCC1=NCCN1CS(=O)(=O)O`, the growth is 87.5% in experiment [1]; 87.5% in experiment [2]; 15.5% in [3]; -79.1% (active) in experiment [4]; 38.5% in experiment [5]; 84.5% in [6]. Also, the growth is -8.05% (active) in experiment [7], 74.5% in experiment [8] and 29.2% in [9].

As to `Nc1nc2c(c3cnccc13)C(c1cccc(Br)c1)Cc1cnccc1-2` (stereo not drawn), the growth is -0.611% (active) in [1]; 25.5% in experiment [2]; 31.5% in experiment [3]; 4.41% (active) in [4]; 15.6% in experiment [5]; 3.33% (active) in [6]. For the same compound, the growth is 13.2% in experiment [7] and 14.1% in experiment [8].

For `O=C(N/N=C/c1cc(Cl)ccc1O)C(=O)N/N=C/c1cc(Cl)ccc1O`, the growth in experiment [1] was 80%; in experiment [2], 74.9%; in experiment [3] it was 61.6%; in [4] it was 34.8%; in experiment [5], 51.9%; in [6] it was 62.7%. For the same compound, the growth was 52.6% in experiment [7] and 65.2% in [8].

On to `O=C1Nc2ccccc2/C1=C/c1cn(CC(O)Cn2cc(/C=C3\C(=O)Nc4ccccc43)c3ccccc32)c2ccccc12` (stereo not drawn), for which the growth was -67.3% (active) in experiment [1]; -74.9% (active) in experiment [2]; -39.1% (active) in experiment [3]; -65.1% (active) in experiment [4]; -73.9% (active) in [5]; -17.4% (active) in experiment [6]. For the same compound, the growth in [7] is -11.6% (active); in experiment [8], -70.9% (active).

On to `O=C1C(=O)c2ccccc2C(O)=C1CCCc1ccc(C2CCCC2)cc1`, for which the growth in experiment [1] is 36.5%; in experiment [2], 36.8%; in experiment [3], 37.9%; in experiment [4], 9.54% (active); in [5], 78.2%; in experiment [6], 39.2%. For the same compound, the growth in experiment [7] is 37.9%; in experiment [8], 43.8%.

Consider `O=C(Cc1ccccc1[N+](=O)[O-])c1ccc2c(c1)OCO2`, for which the growth in experiment [1] was 99.3%; in experiment [2], 97.1%; in experiment [3], 103%; in [4] it was 101%; in [5], 82%; in experiment [6], 91.7%. For the same compound, the growth in experiment [7] is 98.1%; in experiment [8], 94.3%; in [9], 116%.

For `CC1C(=O)CCCC1=O`, the growth in [1] was 113%; in experiment [2] it was 121%; in experiment [3], 99.4%; in experiment [4] it was 120%; in [5], 106%; in experiment [6] it was 90.9%. Further, the growth in [7] is 102%; in experiment [8], 103%; in [9], 114%.

For `COc1cc(NC(C)CCCN)c2nccc(C)c2c1OC` (stereo not drawn), the growth was 51.8% in experiment [1]; 97.2% in experiment [2]; 103% in [3]; 109% in experiment [4]; 47.9% in [5]; 31.6% in experiment [6]. Also, the values for the growth in [7], in experiment [8] and in experiment [9] were 144%, 98.8% and 50.6%, respectively.

Consider `COc1cc(N2C(=O)C=CC2=O)ccc1N1C(=O)C=CC1=O`, for which the growth in experiment [1] was 105%; in experiment [2], 105%; in experiment [3] it was 116%; in [4], 104%; in experiment [5], 93.1%; in [6], -59.8% (active). The growth in experiment [7] was 103%; in [8], 107%; in experiment [9], 53%.

Take `COc1cccc2c1nc1cccc(OC)c1[n+]2[O-]`: the growth is 9.62% (active) in experiment [1]; 71.2% in [2]; 78.6% in experiment [3]; 14.1% in experiment [4]; 31.4% in [5]; 20.2% in experiment [6]. The growth in [7] was 36.8%; in experiment [8], 32.5%; in experiment [9], 77.9%.

On to `Nc1nc2c(c3ncncc13)C(c1cccc(C(F)(F)F)c1)Cc1ncncc1-2` (stereo not drawn), for which the growth in experiment [1] was 18.4%; in experiment [2], 55.6%; in experiment [3] it was 39%; in experiment [4], 10%; in experiment [5], 46%; in experiment [6], 32.9%. Further, the figures for the growth in [7] and in [8] were 39.8% and 28.5%, respectively.

The record behind these values is PubChem BioAssay (NCI).
